Most compounds without a hit are left out; they make up all but 4% or so of the library.
TRHR ag = activates the human TRH receptor | P34981 | TRHR cells, calcium flux fluo-8, FDSS agonist mode | activation, % at 2 µM | hit rate 0.18% among 360,000; note: 0% is about no effect
Target sequence (P34981 whole entry, looked up): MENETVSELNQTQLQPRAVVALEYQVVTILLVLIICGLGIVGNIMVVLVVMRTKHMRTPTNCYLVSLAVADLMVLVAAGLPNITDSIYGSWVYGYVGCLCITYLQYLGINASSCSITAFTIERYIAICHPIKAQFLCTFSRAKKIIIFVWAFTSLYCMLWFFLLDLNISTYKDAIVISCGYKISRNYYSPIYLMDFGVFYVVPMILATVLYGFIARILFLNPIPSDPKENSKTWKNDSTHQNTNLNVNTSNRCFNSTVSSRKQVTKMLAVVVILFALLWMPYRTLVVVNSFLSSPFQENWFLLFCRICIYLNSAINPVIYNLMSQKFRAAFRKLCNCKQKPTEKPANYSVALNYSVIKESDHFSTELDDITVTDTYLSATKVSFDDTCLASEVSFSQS
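TRHR-expressing cells loaded with fluo-8 calcium dye; 23 nL library compound pin-transferred, kinetic FDSS fluorescence (Ex 480/Em 530) recorded about 180 s for agonist-induced calcium release, before a 10 nM TRH EC20 addition for potentiator mode.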
Glioma ERSR ind = inducers of ER stress response in human glioma cells; U87-MG GRP78 promoter luciferase reporter, 16 h; Potency, µM, for inactives: at the highest dose activation, usual class: activators; hit rate 0.02% among 420,000; AID 602332; active = well fitted activation curve with a large enough effect; note: potency is the fitted concentration of half-maximal effect; series mostly up to about 76 µM; % of control where 0% means no effect; nearly all actives have a fitted effect of over 35% in size
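ERSR induction read as luciferase luminescence (Bright-Glo, 10 min at room temperature) in stably transfected human U87-MG glioma cells exposed to compounds for 16 h, using GRP78 as sensor.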
TRHR PAM = TRH receptor (human) allosteric enhancement. P34981. TRHR cells, fluo-8 calcium fluorescence, EC20 TRH enhancement. enhancement, % at 2 µM. hit rate 0.66% among 360,000. AID 493056; in the data active = enhancement above about 30%; note: 0% is about no effect
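TRHR-expressing cells loaded with fluo-8 calcium dye were read kinetically (ex 480/em 530) during compound addition, then stimulated with an EC20 of TRH (10 nM final). Enhancement of the Gq-mediated intracellular calcium response was scored.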
D1 potentiator = potentiators of human D1 dopamine receptor; hit rate 0.036% among 360,000; P21728; potentiation, % at 10 µM; HEK293 TREx D1 cells, calcium flux, dopamine EC20 potentiation; in the data active = potentiation above about 30%; note: 0% is about no effect
D1 ag = human D1 receptor agonism; P21728; HEK293 T-REx D1 cells, calcium flux, agonist mode; activation, % at 2 µM; hit rate 1% among 360,000; AID 504660; note: 0% is about no effect
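Tetracycline-induced HEK293 TREx D1 cells, force-coupled to calcium signalling, were dye-loaded with a no-wash calcium kit. Compound was pin-added after a 10 s baseline. Fluorescence was read kinetically at 1 cycle/s for 180 s, with calcium rises flagged as agonism.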
D1 antagonist = antagonists of human D1 dopamine receptor | P21728 | HEK293 TREx D1 cells, calcium flux, dopamine EC80; hits give low values | activity change, negative = inhibition, % at 10 µM | hit rate 3.2% among 360,000 | AID 504652; in the data active = activity change below about -30%; note: % is set by controls: 0 for no effect and ±100 for the full control effect
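Inducible Hek293 Trex D1 cells (tetracycline, overnight, 30 C). Calcium dye 30–90 min RT. Antagonist mode: EC80 dopamine added after 180 s compound read.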
Active calls of the source: *; nt = no result shown; ! = not active in a repeat. Cut-off read from the data, not from the text of the source, unless noted: active = activation above about 30%; inactive = the rest.

SMILES | TRHR ag | Glioma ERSR ind | TRHR PAM | D1 potentiator | D1 ag | D1 antagonist
C=C(C)C1CC=C(C)/C(=N/NC(=O)c2ccccc2[N+](=O)[O-])C1 (configuration not stated) | 1 | 0% | 36* | 0 | 11 | 9
COc1ccc(CNC(=O)CN2CCN(c3ccccc3O)CC2)cc1OC | 1 | -7% | 0 | -10 | 3 | -23
O=C(/C=C/c1ccccc1Cl)N1CCN(c2ncccn2)CC1 | 0 | 0% | -1 | -2 | 3 | -31*
CC(C)S(=O)(=O)c1csc(NC(=O)Nc2cccc([N+](=O)[O-])c2)c1Cl | 0 | 3% | -9 | -9 | 20 | -33*
COc1ccc(-c2nc3ccccc3n2Cc2ccc(Cl)cc2)cc1 | -1 | 1% | 1 | -3 | 25 | -32*
CCOCCCNC(=O)C(NC(=O)Cc1cccs1)c1ccc(C)cc1 (configuration not stated) | -1 | -4% | -3 | -3 | 1 | -44*
Cc1cc2ncc(-c3cccs3)nc2cc1C | 0 | -10% | 31* | -3 | 0 | -6
O=C(Nc1ccncc1)c1sc2ccccc2c1Cl | 0 | -3% | 4 | -7 | 6 | -41*
Cc1ccc(NC2CCCN(C(=O)c3cccc4nccnc34)C2)cc1C (configuration not stated) | 0 | -3% | -1 | -9 | 1 | 5
N#Cc1c(SCc2ccc(Cl)cc2)sc(C(=O)c2ccccc2)c1N | 0 | -4% | 1 | -8 | 4 | -1
O=C1NC2(CCCCC2)C(=O)N1CCS(=O)(=O)Oc1ccccc1 | 0 | -4% | 38* | 0 | 0 | -3
COc1ccc(-n2ncc(C(C)NS(=O)(=O)c3cc(C)sc3C)c2C)cc1 (configuration not stated) | nt | 0% | nt | nt | nt | nt
CC1(c2nnc(-c3ccncc3)o2)CC(c2ccccc2)=NO1 (configuration not stated) | nt | -5% | nt | nt | nt | nt
O=c1c2c(nc3nc(NCc4ccccc4Cl)[nH]n13)CCC2 | -1 | nt | 1 | -1 | 2 | -36*
Cc1ccc(NC(=O)CN(C)S(=O)(=O)c2ccc3[nH]c(=O)oc3c2)c(C)c1 | 0 | -4% | 20 | -3 | 2 | -4
COc1ccccc1CN(C)C(=O)c1ccc(COc2ccccc2)cc1 | -1 | -3% | -12 | -4 | 11 | -4
COc1cccc(COC(=O)C2CCN(S(=O)(=O)c3ccc(C)cc3C)CC2)c1OC | 1 | 4% | -4 | -18 | 18 | -44*
Cc1ccc(C(=O)Nc2ccc(-n3c(C)nc4ccccc4c3=O)cc2)cc1[N+](=O)[O-] | 0 | 0% | 3 | 2 | 18 | nt
COc1ccc(C2(CNC(C)=O)CCOCC2)cc1OC | 0 | 1% | 2 | nt | 2 | -35*
O=C(NCC1(N2CCCCC2)CCCCC1)c1ccc(-n2cc(NC(=O)c3cccnc3)cn2)cc1 | nt | -7% | nt | nt | nt | nt
Cc1ccc(C(=O)Nc2cc(C(F)(F)F)ccc2-n2cncn2)o1 | -3 | -4% | 3 | -7 | 1 | 6
Cc1ccc2nc(SCc3ccc([N+](=O)[O-])cc3)[nH]c2c1 | 2 | 2% | -11 | -5 | 3 | -35*
Cc1cccc(C)c1NC(=O)N1CCCCCCC1 | 0 | -3% | 39* | -2 | 1 | 6
O=C(O)CSCC(=O)NCc1c(Cl)cccc1Oc1ccccc1 | 0 | -2% | 2 | 3 | 1 | 5
O=C(Nc1ccc2c(c1)OCCO2)C1CCN(c2nnnn2-c2ccccc2)CC1 | 0 | 4% | 4 | 2 | -1 | -4
CCN1CCc2c(sc(-n3cccc3)c2C(C)NC(=O)Nc2ccc(Br)cc2)C1 (configuration not stated) | 4 | 2% | 8 | -2 | 11 | 9
CCN1CCN(Cc2nc3cc(NC(=O)c4cc(OC)c(OC)c(OC)c4)ccc3n2CC)CC1 | 1 | 5% | -4 | 0 | 1 | -7
Cc1nc(C)c(CC(=O)N2CCOc3ccc(CN4CCOCC4)cc3C2)s1 | nt | -5% | nt | nt | nt | nt
CN(C)c1ccc2nc3c(=O)[nH]c(=O)nc-3n(CC(O)C(O)C(O)CO)c2c1 (configuration not stated) | 12 | -12% | 4 | -2 | 46* | 3
Brc1c(CSc2nc3ccccc3s2)nc2ncccn12 | 0 | -3% | 6 | -3 | 2 | 11

Screens deposited in PubChem BioAssay by National Center for Advancing Translational Sciences (NCATS).
